# Reference: PubChem BioAssay AID2172 (The Scripps Research Institute Molecular Screening Center, 2009)
# This is one part of the list. Values without a mark were called inactive. No rule for the calls is given here.
# Assay: compounds displacing fluorescent intercalator from DNA, dose response, counter-screen for HCV NS3 helicase inhibitor project, biochemical, fluorescence (AID 2172)
# Conditions: fluorescent intercalator displacement from DNA
smiles,measurement,value
COc1ccc(N2C(=O)/C(=C/c3ccco3)C(=O)NC2=S)cc1,IC50,28.9 µM
